# Measured values as given in PubChem BioAssay (NCATS).
# Records with an inconclusive call do not appear. Active and inactive are the calls of the source. Unless noted, calls follow the shape of the full dose curve.
# Assays:
# [1] = target: Cytochrome P450 1A2 (Homo sapiens) (UniProt P05177); assay: qHTS for inhibitors of CYPIA2 against the NCATS DSHEA and TCM libraries (AID 1919976; active = well fitted curve in the direction sought with a large enough effect; an effect the other way counts as inactive or inconclusive; also: potency is read from the fitted curve at half-maximal effect)
# How it was run: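 Luminescence read-out: pro-luciferin converted to D-luciferin by CYP1A2, detected with P450-Glo reagent after 30 min RT. Enzyme plus substrate got compounds for 15 min RT; NADPH regeneration solution (final 1x) started a 30-45 min reaction, light-protected.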
# [2] = qHTS Counterscreen for compound interference against the NCATS DSHEA and TCM libraries (AID 1919978; active = well fitted curve in the direction sought with a large enough effect; an effect the other way counts as inactive or inconclusive; also: % of control where 0% means no effect); settings: firefly luciferase detection reagent interference, luminescence
# How it was run: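 Read-out is luminescence after 30 min at RT with luciferin detection reagent. Before that, compounds (19.5 nM to 39.8 uM final) sat 15 min at RT with 1 uM D-luciferin or 100 mM potassium phosphate buffer. PTC124 served as intraplate control.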
# [3] = Dual reporter qHTS for agonist of Pregnane X Receptor (hPXR) against the NCATS DSHEA and TCM libraries: Fluorescence readout (AID 1920058; active = well fitted curve in the direction sought with a large enough effect; an effect the other way counts as inactive or inconclusive; also: 0% is about no effect)
# How it was run: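 Fluorescence read-out for cell viability: CellTiter-Fluor, 1 h at 37 °C, Ex/Em 405/540 nm. This followed ~24 h treatment of hPXR-Luc HepG2 cells with substances in agonist mode.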
# [4] = Dual reporter qHTS for antagonist of Pregnane X Receptor (hPXR) against the NCATS DSHEA and TCM libraries: Fluorescence Readout (AID 1920061; active = well fitted curve in the direction sought with a large enough effect; an effect the other way counts as inactive or inconclusive; also: 0% is about no effect)
# How it was run: (§1)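 hPXR-Luc HepG2 cells exposed 24 h at 37 C to compounds with 2 uM rifampicin in antagonist mode; luciferase luminescence measured by ONE-Glo, with CellTiter-Fluor viability read beforehand.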
# [5] = qHTS drug screen for cell cycle checkpoint inhibitors in PARPi-resistant BRCA-mutant ovarian cancer cell lines. (AID 1963452); settings: PEO1/OlaR viability, CellTiter-Glo luminescence, 96 h; for Z-AUC: stronger effect = lower value; also: potency is read from the fitted curve at half-maximal effect
# How it was run: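 PEO1, PEO4 and PEO1/OlaR ovarian cancer cells, 600 per well, exposed 96 h at 37C to a dilution series. Viability read by CellTiter-Glo luminescence, normalized to DMSO and empty wells; activity summarized as Z-AUC.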
# [6] = qHTS for identification of novel therapeutic agents for treatment of microphthalmiaassociated transcription factor (MiT) renal cell carcinoma (RCC) (AID 1963991); settings: CellTiter-Glo, 48 h, stronger effect = lower value
# How it was run: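 Three TFE3-fusion RCC lines (UOK109, UOK124, UOK145), 500 cells/well in complete medium, were treated with MIPE 4.0 compounds for 48 hours at 37 C. Viability was by CellTiter-Glo luminescence, normalized to DMSO (100%) and empty wells (0%); curves fitted over 11 concentrations.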
# [7] = target: Nuclear receptor subfamily 1 group I member 2 (Homo sapiens) (UniProt O75469); assay: Dual reporter qHTS for agonist of Pregnane X Receptor (hPXR) against the NCATS DSHEA and TCM libraries: Luminescence readout (AID 1920059; active = well fitted curve in the direction sought with a large enough effect; an effect the other way counts as inactive or inconclusive; also: 0% is about no effect)
# How it was run: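 Luminescent PXR reporter read (ONE-Glo) after a CellTiter-Fluor viability read, following 24 h, 37C treatment of HepG2 cells stably carrying hPXR-Luc.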
# [8] = target: Nuclear receptor subfamily 1 group I member 2 (Homo sapiens) (UniProt O75469); assay: Dual reporter qHTS for antagonist of Pregnane X Receptor (hPXR) against the NCATS DSHEA and TCM libraries: Luminescence Readout (AID 1920060; active = well fitted curve in the direction sought with a large enough effect; an effect the other way counts as inactive or inconclusive;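 also: HepG2 cells carrying hPXR luciferase reporter stimulated with rifampicin at 2 µM; 0% is about no effect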)
# How it was run: as §1
# [9] = measured here: PEO1 parental Z-AUC
# Sequence of Cytochrome P450 1A2 (Homo sapiens) (P05177 whole entry, looked up): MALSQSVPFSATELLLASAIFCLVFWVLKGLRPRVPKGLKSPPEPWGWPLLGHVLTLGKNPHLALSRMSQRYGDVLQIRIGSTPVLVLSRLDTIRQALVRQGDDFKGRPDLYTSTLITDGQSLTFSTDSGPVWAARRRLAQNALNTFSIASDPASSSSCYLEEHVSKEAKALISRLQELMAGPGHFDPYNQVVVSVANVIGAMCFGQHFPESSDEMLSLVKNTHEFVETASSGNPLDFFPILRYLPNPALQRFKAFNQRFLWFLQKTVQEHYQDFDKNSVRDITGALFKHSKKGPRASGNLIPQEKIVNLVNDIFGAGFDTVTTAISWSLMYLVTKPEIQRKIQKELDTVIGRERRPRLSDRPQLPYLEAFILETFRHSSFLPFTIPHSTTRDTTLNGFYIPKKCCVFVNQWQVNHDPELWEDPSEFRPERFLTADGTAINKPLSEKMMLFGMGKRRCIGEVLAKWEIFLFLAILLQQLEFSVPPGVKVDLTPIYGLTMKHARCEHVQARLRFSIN
# Sequence of Nuclear receptor subfamily 1 group I member 2 (Homo sapiens) (O75469 whole entry, looked up): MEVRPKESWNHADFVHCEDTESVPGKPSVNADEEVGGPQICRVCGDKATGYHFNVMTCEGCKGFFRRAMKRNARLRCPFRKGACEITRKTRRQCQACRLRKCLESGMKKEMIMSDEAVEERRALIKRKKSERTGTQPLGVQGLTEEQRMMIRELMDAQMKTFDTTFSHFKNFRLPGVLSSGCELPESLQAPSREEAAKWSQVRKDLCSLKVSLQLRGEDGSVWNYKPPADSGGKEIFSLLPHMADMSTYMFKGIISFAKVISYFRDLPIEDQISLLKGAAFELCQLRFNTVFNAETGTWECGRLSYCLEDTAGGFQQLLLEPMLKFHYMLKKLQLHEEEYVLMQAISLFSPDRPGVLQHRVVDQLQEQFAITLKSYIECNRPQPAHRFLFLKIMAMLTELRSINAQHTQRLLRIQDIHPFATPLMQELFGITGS
structure (smiles),measurement,setting,value
C=C(C)[C@@H]1CC[C@]2(C(=O)O)CC[C@]3(C)[C@H](CC[C@@H]4[C@@]5(C)CC[C@H](O)C(C)(C)[C@@H]5CC[C@]43C)[C@@H]12,Potency,[1],inactive
same,max response,[2],1.9% (inactive)
same,outcome,[3],inactive
same,outcome,[4],inactive
same,Z-AUC,[5],1.23 (inactive)
same,Z-AUC,[5]; [9],0.622
same,Z-AUC,[5]; measured here: PEO4 Z-AUC,0.86
same,z-score,"[6]; TFE3-RCC UOK109 viability, measured here: UOK109 Z-AUC",0.38
same,z-score,"[6]; TFE3-RCC viability, measured here: UOK124 Z-AUC",0.714
same,z-score,"[6]; TFE3-RCC viability, measured here: UOK145 Z-AUC",0.25
CC(C)(N)c1ccc(-c2nc3ccccc3nc2-c2ccccc2)cc1,Z-AUC,[5],0.345 (inactive)
same,Z-AUC,[5]; [9],0.18
same,Z-AUC,[5]; measured here: PEO4 Z-AUC,0.291
C[C@](Cc1c[nH]c2ccccc12)(NC(=O)OC1C2CC3CC(C2)CC1C3)C(=O)NC[C@H](NC(=O)CCC(=O)O)c1ccccc1 (some centres not stated),Z-AUC,[5],-0.246 (inactive)
same,Z-AUC,[5]; [9],-0.184
same,Z-AUC,[5]; measured here: PEO4 Z-AUC,-0.0323
c1cc(N[C@@H]2CCNC2)nc(-c2cnc3ccc(-c4cn[nH]c4)cn23)c1,Z-AUC,[5],-1.39 (inactive)
same,Z-AUC,[5]; [9],-0.698
same,Z-AUC,[5]; measured here: PEO4 Z-AUC,-0.866
COc1ccc(C(C)=O)c(O)c1,Potency,[1],15.8 µM (active)
same,max response,[2],3.21% (inactive)
same,outcome,[3],inactive
same,outcome,[7],inactive
same,outcome,[8],inactive
same,outcome,[4],inactive
NC(=O)N1CCC(CC(=O)N2CCC([C@H]3c4ncc(Br)cc4CCc4cc(Cl)cc(Br)c43)CC2)CC1,Z-AUC,[5],-0.923 (inactive)
same,Z-AUC,[5]; [9],-0.883
same,Z-AUC,[5]; measured here: PEO4 Z-AUC,-0.991
CN1CCc2c(c3ccccc3n2Cc2ccc(C(=O)NO)cc2)C1,Z-AUC,[5],-0.848 (inactive)
same,Z-AUC,[5]; [9],-0.74
same,Z-AUC,[5]; measured here: PEO4 Z-AUC,-1.03
CCc1ccc(C(=O)Nc2cc(CN3CCN(C)CC3)cc(C(F)(F)F)c2)cc1C#Cc1cnc2ccnn2c1,Z-AUC,[5],-0.668 (inactive)
same,Z-AUC,[5]; [9],-1.24
same,Z-AUC,[5]; measured here: PEO4 Z-AUC,-0.914
CC(C)[C@H](CO)Nc1nc(Nc2cccc(Cl)c2)c2ncn(C(C)C)c2n1,Z-AUC,[5],0.56 (inactive)
same,Z-AUC,[5]; [9],0.0457
same,Z-AUC,[5]; measured here: PEO4 Z-AUC,0.284
CC(C)(C)c1nc2c3cc[nH]c(=O)c3c3cc(F)ccc3c2[nH]1,Z-AUC,[5],-0.0239 (inactive)
same,Z-AUC,[5]; [9],0.604
same,Z-AUC,[5]; measured here: PEO4 Z-AUC,0.212
CCN(CC)Cc1ccc2cc(COC(=O)Nc3ccc(C(=O)NO)cc3)ccc2c1,Potency,[5],977 nM (active)
same,Z-AUC,[5]; [9],-1.11
same,Z-AUC,[5]; measured here: PEO4 Z-AUC,-1.29
Nc1nc(N)c2nc(-c3cccc(O)c3)c(-c3cccc(O)c3)nc2n1,Z-AUC,[5],0.00904 (inactive)
same,Z-AUC,[5]; [9],1.16
same,Z-AUC,[5]; measured here: PEO4 Z-AUC,0.781
O=C1NCCc2[nH]c(-c3ccncc3)cc21,Z-AUC,[5],-1.33 (inactive)
same,Z-AUC,[5]; [9],-1
same,Z-AUC,[5]; measured here: PEO4 Z-AUC,-1.61
C[C@@H](NCc1cc2ccccc2[nH]1)c1cccc2ccccc12,Z-AUC,[5],0.66 (inactive)
same,Z-AUC,[5]; [9],0.376
same,Z-AUC,[5]; measured here: PEO4 Z-AUC,0.0374
Oc1cc2c(cc1O)C1c3ccc(O)c(O)c3OCC1(O)C2 (configuration not stated),Z-AUC,[5],1.52 (inactive)
same,Z-AUC,[5]; [9],1.33
same,Z-AUC,[5]; measured here: PEO4 Z-AUC,1.39
COc1cc2ncnc(Nc3cccc(Br)c3)c2cc1OC,Z-AUC,[5],0.281 (inactive)
same,Z-AUC,[5]; [9],0.586
same,Z-AUC,[5]; measured here: PEO4 Z-AUC,0.428
CCCCCCCN(CC)CCCC(O)c1ccc(NS(C)(=O)=O)cc1 (configuration not stated),Z-AUC,[5],1.02 (inactive)
same,Z-AUC,[5]; [9],0.764
same,Z-AUC,[5]; measured here: PEO4 Z-AUC,1.03
C[C@H](NC(=O)[C@@H](O)c1cc(F)cc(F)c1)C(=O)N[C@@H]1C(=O)N(C)c2ccccc2-c2ccccc21,Z-AUC,[5],0.549 (inactive)
same,Z-AUC,[5]; [9],0.437
same,Z-AUC,[5]; measured here: PEO4 Z-AUC,0.274
CC(O)(C#Cc1ccc2c(c1)N(c1nc(N)ncc1Cl)CC2)c1nccs1 (configuration not stated),Z-AUC,[5],-0.29 (inactive)
same,Z-AUC,[5]; [9],-0.463
same,Z-AUC,[5]; measured here: PEO4 Z-AUC,-0.647
c1cncc(CN2CCC(n3ncc4c(N5CCOCC5)nc(-c5ccc6[nH]ccc6c5)nc43)CC2)c1,Z-AUC,[5],-0.587 (inactive)
same,Z-AUC,[5]; [9],-0.0764
same,Z-AUC,[5]; measured here: PEO4 Z-AUC,-0.549
Cc1ccccc1C(=O)Nc1ccc(C(=O)N2CCCC(O)c3cc(Cl)ccc32)c(C)c1 (configuration not stated),Z-AUC,[5],-0.543 (inactive)
same,Z-AUC,[5]; [9],-0.255
same,Z-AUC,[5]; measured here: PEO4 Z-AUC,0.00137
Oc1ccc([C@@H]2Oc3ccc(O)cc3[C@@H]3CCC[C@@H]32)cc1,Z-AUC,[5],0.648 (inactive)
same,Z-AUC,[5]; [9],-0.25
same,Z-AUC,[5]; measured here: PEO4 Z-AUC,-0.0299
C[C@H](NC(=O)Cc1cc(F)cc(F)c1)C(=O)N[C@H](C(=O)OC(C)(C)C)c1ccccc1,Z-AUC,[5],-0.609 (inactive)
same,Z-AUC,[5]; [9],-0.43
same,Z-AUC,[5]; measured here: PEO4 Z-AUC,-0.265
O=C(O)c1ccc(Nc2ncc3c(n2)-c2ccc(Cl)cc2C(c2c(F)cccc2F)=NC3)cc1,Z-AUC,[5],0.584 (inactive)
same,Z-AUC,[5]; [9],0.311
same,Z-AUC,[5]; measured here: PEO4 Z-AUC,-0.364
O=C(NC1CC1)c1cccc(-c2ccc3c(NC(=O)C4CC4)n[nH]c3c2)c1,Z-AUC,[5],-1.31 (inactive)
same,Z-AUC,[5]; [9],-0.612
same,Z-AUC,[5]; measured here: PEO4 Z-AUC,-0.0864
COc1ccc(Nc2nccc(NCCO)n2)cc1,Z-AUC,[5],1.22 (inactive)
same,Z-AUC,[5]; [9],0.748
same,Z-AUC,[5]; measured here: PEO4 Z-AUC,0.763
C[N+](C)([O-])CCNc1ccc(NCC[N+](C)(C)[O-])c2c1C(=O)c1c(O)ccc(O)c1C2=O,Z-AUC,[5],0.909 (inactive)
same,Z-AUC,[5]; [9],-0.431
same,Z-AUC,[5]; measured here: PEO4 Z-AUC,0.857
O=c1ccn([C@@H]2O[C@H](CO)[C@H](O)[C@@H]2F)c(=O)[nH]1,Z-AUC,[5],0.179 (inactive)
same,Z-AUC,[5]; [9],0.56
same,Z-AUC,[5]; measured here: PEO4 Z-AUC,0.262
Cc1ccc(-n2[nH]c(C)c(N=Nc3cccc(-c4cccc(C(=O)O)c4)c3O)c2=O)cc1C,Z-AUC,[5],-0.217 (inactive)
same,Z-AUC,[5]; [9],-0.314
same,Z-AUC,[5]; measured here: PEO4 Z-AUC,0.208
